Test results as given in PubChem BioAssay (NCI).
This is part of a sample that, as a whole, favours compounds with a hit. Of some 83,000 tested, about 20% had one in any assay.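 Cells were grown in 96-well plates and exposed to the test compound at a single concentration for 48 hours; results are reported as percent growth, with values below 10 considered active.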 Values without a mark were called inactive. Active and inactive are the calls of the source.

Columns and labels:
Experiment in all cases: NCI-60 one-dose screen, 48 h (100 = growth as untreated, 0 = no growth, -100 = all killed)
Conditions in all cases: 10 µM
[1] = system: NCI-H23 lung
[2] = system: NCI-H226 lung
[3] = system: NCI-H322M lung
[4] = system: NCI-H460 lung
[5] = system: NCI-H522 lung
[6] = system: A549/ATCC NSCLC
[7] = system: 786-0 renal
[8] = system: COLO 205 colon
[9] = system: HOP-92 NSCLC
[10] = system: HOP-62 NSCLC

SMILES | growth [1] | growth [2] | growth [3] | growth [4] | growth [5] | growth [6] | growth [7] | growth [8] | growth [9] | growth [10]
CCOc1ccccc1/C=N\N=C\c1ccccc1O | 87.7% | 104% | 93.8% | 107% | 99.8% | 108% | 106% | 108% |  | 
Cc1ccc(-c2c3c(N)nc(-c4cccnc4)nc3nc3c2c(C)nn3-c2ccccc2)cc1 | 97.9% | 52.2% | 76.8% | 85% |  | 68.4% | 80.9% | 83.6% | 46.5% | 
COc1ccc(Cl)cc1Nc1nc(C(F)(F)F)ccc1C(=O)N/N=C/c1cc(OC)c(OC)c(OC)c1 | 54.9% | 30.7% | 8.92% (active) | 21.4% |  | 59.4% |  | 12.8% | -12% (active) | 
CN(C)c1ccc(/C=N/NC(=O)c2cccc3ccccc23)c(Cl)c1 | 1.31% (active) | 61.2% | 57.6% | 19.2% | 22.6% | 26.8% | 56.1% | 19.7% |  | 
COc1ccc(C(=O)CC(CC(=O)c2ccc(OC)cc2)c2c(C)nn(-c3ccccc3)c2Cl)cc1 | 90.7% | 92.8% | 96.5% | 97.5% | 79.4% | 95.1% | 86.3% | 117% |  | 
O=C(N/N=C/c1cc([N+](=O)[O-])ccc1O)c1cccc2ccccc12 | 45.3% | 42.6% | 45.4% | 20.7% | 21.9% | 54.8% | 36.5% | 48.9% |  | 
CCOC(=O)c1cocc1C(=O)O | 109% | 102% | 110% | 104% | 106% | 101% | 103% | 108% |  | 
CC1(C)N=C(N)N=C(N)N1c1cccc(C#N)c1 | 75.2% | 67.9% | 64.6% | 22.3% | 65.6% | 29.4% | 35.8% | 66.8% |  | 
CCCCC1(O)CCCCC1 | 108% | 97.3% | 105% | 108% |  | 103% | 92.6% | 99.1% |  | 
CN(C)CCCOc1ccc(NC2=C(Cl)C(=O)C(Nc3ccc(OCCCN(C)C)cc3)=C(Cl)C2=O)cc1 | -72% (active) | -84.1% (active) |  | -65.7% (active) | -75.2% (active) | -56.2% (active) | -50% (active) | -74.3% (active) | -74.9% (active) | -98.2% (active)
CCN(CC)CCNc1ccc(C)c2sc3cc(Cl)ccc3c(=O)c12 | 55% | 75.2% |  | 1.44% (active) | 42.7% | 31.1% | 43.3% |  | 22% | 66.9%
COc1cc(C(=O)/C(C)=C/c2c[nH]c3ccccc23)cc(OC)c1OC | 32.3% | 61.7% |  | 9.7% (active) | -19.4% (active) | 11.6% | 11% |  | 47.1% | 39.2%
NC(N)=N/N=C(\c1ccccc1)C(O)c1ccccc1 (configuration not stated) | 101% | 96.1% | 101% |  | 82.5% | 102% | 98.3% | 101% | 95% | 
Cc1ccc(N=Nc2ccccc2)cc1 | 95.1% | 108% |  | 105% | 84.2% | 87.8% | 89.6% | 106% | 90.9% | 90.5%
NS(=O)(=O)Oc1ccc(NC(=O)C2CCCCCC2)cc1 | 97.4% | 100% |  | 106% | 95.6% | 96% | 107% | 112% | 98.9% | 99.3%
COc1cc(NC(=O)Nc2cnc(Nc3ccc(N4CCOCC4)cc3)nc2Oc2cccc(OC)c2)cc(OC)c1 | 61.3% | 7.06% (active) |  | 23.9% | 27.5% | 23.4% | -25.6% (active) | 46.2% | 4.67% (active) | 32.1%
COc1cc(-c2nc3ccccc3o2)cc(CN2CCCCC2)c1O | 22.1% | 78.8% |  | 31.7% | 65.9% | 34% | 94.7% |  | 103% | 49.7%
S=c1cnc2ccccc2[nH]1 | 98.4% | 107% |  | 96.3% | 95.5% | 93.5% | 98.9% |  | 79.4% | 93.3%
Cc1ccc(C(=O)/C=C/c2ccccc2)s1 | 109% | 93.8% |  | 108% | 93.5% | 101% | 86.7% | 134% | 144% | 120%
O=C1/C=C/[C@@H](O)[C@@H]2C[C@@H](O)C[C@H]2/C=C/CCC[C@H](CCc2ccc(NC(=S)Nc3ccc4c(c3)C(=O)OC43c4ccc(O)cc4Oc4cc(O)ccc43)cc2)O1 | 4.65% (active) | 17.4% |  | 15.4% | -31% (active) | 17.3% |  |  | -4.85% (active) | 25%
COc1ccc(/C=C2\CCCC3=C2NC(N)=NC3c2ccc(OC)cc2)cc1 (configuration not stated) | 94.1% | 77.3% |  | 99.2% | 77.3% | 89.4% | 106% |  | 68.6% | 110%
COc1cccc(CNc2cccc3cn[nH]c23)c1O | 94.9% | 87.6% |  | 111% | 86.3% | 90.6% | 105% |  | 72.3% | 95.3%
O=[N+]([O-])c1cccc(/C=N/NC(=S)NC23CC4CC(CC(C4)C2)C3)c1 | 86.6% | 48.4% |  | 56.4% | 88.8% | 56.5% | 79.8% |  | 64% | 24.3%
O=C(/C=C/C=C/c1c(C2CC2)nc2ccccc2c1-c1ccc(F)cc1)c1cccs1 | 20.7% | -53.6% (active) |  | -7.38% (active) | 2.39% (active) | 20.6% | 19.6% |  | 9.27% (active) | 24.2%
COc1ccc(/C=C2\CCCC3=C2NC(N)=NC3c2ccc(OC)c(OC)c2)cc1OC (configuration not stated) | 49.3% | 34.1% |  | 64.6% | 16.7% | 58.8% | 94.3% |  | 75% | 57%
CCN(CC)CCCOc1cccc2c1C(=O)c1cccc(OCCCN(CC)CC)c1C2=O | 38.2% | 42.8% |  | 16.5% | 43.8% | 22.3% | 40.8% | -12% (active) | 21.2% | 48.1%
CS(=O)(=O)c1nccc(-c2c(-c3cccc(OCCN4CCOCC4)c3)nc3sccn23)n1 | 90.3% | 83.9% |  | 101% | -63.3% (active) | 94.5% | 90.6% |  | 27.9% | 76.9%
c1ccc2c(c1)Cc1ccccc1N2CCN1CCCCC1 | 90% | 103% |  | 107% | 75.2% | 89.9% | 95.3% | 82.2% | 85.8% | 84.1%
COc1cc(-c2nn(-c3ccc(NC(=O)NCCNS(=O)(=O)c4ccc(F)cc4)cc3)cc2-c2ccncc2)ccc1Cl | 12.7% | 36.2% |  | 0.926% (active) | -10.4% (active) | 15.7% | -8.2% (active) | -63.5% (active) | -6.87% (active) | 29.7%
